# Measured values reported in the supplement of paper PMC9925115.
# Where a name gives a salt, the structure may show the parent alone. ± gives the uncertainty stated by the source.
# Test system: FLX1
# Experiment: cell viability z-score within plate (CellTiter-Glo), mean of 3 biological replicates; higher = higher viability relative to plate (less growth inhibition)
# Settings: 2 µM; time (hr): 120
# Description: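 FLX1 fibrolamellar carcinoma cells (DNAJB1-PRKACA fusion), 600 cells/well in 384-well plates, treated with a Selleck kinase inhibitor library (L1200) at 2 uM for 5 days (120 hr); viability by CellTiter-Glo. A z-score was computed within each plate and averaged over three biological replicates.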
row,SMILES,cell viability z-score within plate
1,Oc1cccc(-c2nc(N3CCOCC3)c3oc4ncccc4c3n2)c1,-0.163 ± 0.28
2,CC1=C(C(=O)Nc2cc3cn[nH]c3cc2F)C(c2ccc(C(F)(F)F)cc2)CC(=O)N1 (centres undefined),1.02 ± 0.74
3,O=c1sn(-c2cccc3ccccc23)c(=O)n1Cc1ccccc1 [Tideglusib],-2.63 ± 1.1
4,Nc1ccc(C(=O)Nc2cccc(-c3nc(N4CCOCC4)c4oc5ncccc5c4n3)c2)cn1,0.775 ± 0.24
5,Cc1cnc(Nc2ccc(N3CCN(C)CC3)cc2)nc1Nc1cccc(S(=O)(=O)NC(C)(C)C)c1,0.0181 ± 0.39
6,Nc1ccc(-c2ccc3ncc4ccc(=O)n(-c5cccc(C(F)(F)F)c5)c4c3c2)cn1 [Torin 2],0.796 ± 0.29
7,CC1(COc2ccc3c(c2)ncn3-c2ccc3cccc(N4CCC(N)CC4)c3n2)COC1,0.0444 ± 0.77
8,Cn1cnc(N)c2ncnc1-2 [3-Methyladenine (3-MA)],0.219 ± 0.67
9,COc1cc(OC)c(/C=C/S(=O)(=O)Cc2ccc(OC)c(NCC(=O)O)c2)c(OC)c1,0.00703 ± 0.25
10,N#CCNC(=O)c1ccc(-c2ccnc(Nc3ccc(N4CCOCC4)cc3)n2)cc1 [Momelotinib (CYT387)],-1.97 ± 1
11,CNC(=O)c1cc(Oc2ccc(NC(=O)Nc3ccc(Cl)c(C(F)(F)F)c3)c(F)c2)ccn1 [Regorafenib (BAY 73-4506)],2 ± 0.81
12,COc1cc2nccc(Oc3ccc(NC(=O)Nc4cc(C)on4)c(Cl)c3)c2cc1OC [Tivozanib (AV-951)],-0.573 ± 0.16
13,N#Cc1c(O)c2c(-c3ccc(-c4ccccc4O)cc3)csc2[nH]c1=O,0.457 ± 0.29
14,N#C/C(=C(/N)Sc1ccc(N)cc1)c1ccccc1C(F)(F)F,-0.253 ± 0.36
15,CCCNC(=O)Nc1ccc(Oc2ncnc3cc(OC)c(OC)cc23)cc1Cl,0.704 ± 0.077
16,COc1ccc(-c2ccc3c(N4CCOC[C@@H]4C)nc(N4CCOC[C@@H]4C)nc3n2)cc1CO,0.926 ± 0.45
17,O=C(Cc1ccc(-c2ccc(OCCN3CCOCC3)cc2)cn1)NCc1ccccc1,0.711 ± 0.45
18,CN(C)Cc1cccc(N=C(c2ccccc2)c2c(O)[nH]c3cc(C(=O)N(C)C)ccc23)c1,0.69 ± 0.34
19,COc1cc2nccc(Oc3ccc(NC(=O)C4(C(=O)Nc5ccc(F)cc5)CC4)cc3)c2cc1OC [Cabozantinib malate (XL184)],0.553 ± 0.015
20,CNC(=O)c1cc(Oc2ccc(NC(=O)Nc3ccc(Cl)c(C(F)(F)F)c3)cc2)ccn1 [Sorafenib Tosylate],-0.335 ± 0.66
21,O=C(NCCCNc1nc(Nc2cccc(NC(=O)N3CCCC3)c2)ncc1I)c1cccs1,-0.658 ± 0.97
22,CCCCCCCCCCCCc1ccc(S(=O)(=O)Nc2nncs2)cc1,1.17 ± 0.77
23,CNC(=O)c1cccc(-c2ccc3c(N4CCOC[C@@H]4C)nc(N4CCOC[C@@H]4C)nc3n2)c1 [Vistusertib (AZD2014)],-0.936 ± 1.4
24,COc1ccc(-c2ccc3c(N4CCOCC4)nc(N4C[C@@H](C)O[C@@H](C)C4)nc3n2)cc1CO,0.495 ± 0.19
25,COc1cc2ncnc(Oc3ccc(CC(=O)Nc4cnn(C(C)C)c4)cc3)c2cc1OC,-0.525 ± 0.26
26,Cc1cnc(Nc2ccc(OCCN3CCCC3)cc2)nc1Nc1cccc(S(=O)(=O)NC(C)(C)C)c1,-0.235 ± 0.43
27,O=C(NCc1cccc(O)c1)Nc1nc(-c2ccncc2)cs1,0.289 ± 0.42
28,CNC(=O)CN1CCC(Oc2cc3c(Nc4cccc(Cl)c4F)ncnc3cc2OC)CC1 [Sapitinib (AZD8931)],0.472 ± 0.47
29,COc1ccc(S(=O)(=O)N(C(C)=O)c2ccccc2/C=C/c2cc[n+]([O-])cc2)cc1,0.21 ± 0.36
